EC50 data for 77 compounds are collected here from PubChem BioAssay AID434968 (Broad Institute, 2010).

In all, about 2,100 compounds went through this assay and about 1,800 (86%) were called active. The set was probably picked from earlier hits. The list is a sample of the results. Values without a mark were called inactive. No rule for the calls is given here.

Broadly, the EC50 is the concentration at which the effect is half-maximal.

A short description of this assay: counter-screen: blocks GFP chromophore formation, dose response, counter-screen, biochemical, fluorescence, homogeneous (AID 434968). The conditions noted are these: cell-free GFP chromophore formation. In general terms: A counterscreen serves to expose hits that act by an unwanted route or on another target.
Consider `Cc1ccccc1C(CC(=O)c1cccs1)C(C#N)C#N` (configuration not stated), for which the concentration giving a half-maximal response (EC50) is 2.18 µM (active).

With `COc1ccc(C(=O)NC(=S)NNC(=O)CCc2ccccc2)cc1`, the EC50 is > 38 µM.

On to `CCCCOC(=O)CNc1nnc(SCC(=O)OCC)[nH]c1=O`, for which the 50% effective concentration (EC50) is 11.3 µM (active).

As to `O=S(=O)(Nc1ccc(O)c2ccccc12)c1ccc(OC(F)(F)F)cc1`, the EC50 is 0.19 µM (active).

As for `Cc1c(-c2nn(C)c(=O)c3ccccc23)oc2ccc(F)cc2c1=O`, the EC50 was 6.81 µM (active).

As to `CCOC(=O)C1=C(c2ccc(OC)cc2)C(=O)c2ccccc2C1=O`, the EC50 was 6.35 µM (active).

Turning to `COc1ccc2c(c1)C(=C(C#N)C#N)C(=O)N2CCc1ccccc1`, the EC50 was > 38 µM.

Regarding `NC(=O)CC[C@@H]1NC(=O)[C@H](CO)NC(=O)c2cc([N+](=O)[O-])cc(I)c2NCC[C@@H](C(N)=O)NC1=O`, the EC50 was 22.5 µM (active).

As for `O=C(Oc1ccc(Br)cc1C(=S)N1CCOCC1)c1cccc([N+](=O)[O-])c1`, the EC50 was > 38 µM.

Regarding `Cc1[nH]n(C)c(=O)c1C(=O)c1c(-c2c(Cl)cccc2Cl)noc1C`, the concentration for a half-maximal effect (EC50) was 12.1 µM (active).

As for `CC(=O)C12CC(C)=C(C)CC1CC1C3CCC4=CC(=O)CCC4(C)C3CCC12C` (configuration not stated), the EC50 is > 38 µM.

As for `Cc1ccc(SCC2=NNC(=O)C2)cc1`, the concentration giving a half-maximal response (EC50) is 6.33 µM (active).

On to `CCCCCCCCCCOC(=O)Cn1c(COc2cccc(OC)c2)[n+](C)c2ccccc21`, for which the EC50 was 10.4 µM (active).

Regarding `O=C(c1ccc(Cl)cc1)n1cnc2ccccc21`, the EC50 is 22.1 µM (active).

Turning to `CN1CCc2nc(SC(C(=O)O)c3ccccc3)c(C#N)c(-c3cccs3)c2C1` (configuration not stated), the EC50 is 31.1 µM (active).

Regarding `Cc1cc(C)n2nc(CNS(=O)(=O)c3c(F)c(F)c(F)c(F)c3F)nc2n1`, the concentration for a half-maximal effect (EC50) was 10 µM (active).

Consider `Cc1ccsc1/C=N/NC(=O)Cc1cc(=O)[nH][nH]1`, for which the EC50 was 6.88 µM (active).

Regarding `CCOc1c(Br)cc(/C=C2\C(=O)N(CCC#N)N=C2C)cc1OC`, the EC50 is 3.7 µM (active).

`CCc1ccc(C2C(C#N)=C(N)Oc3n[nH]c(CC(=O)OC)c32)cc1` (configuration not stated): the concentration for a half-maximal effect (EC50) was 36.3 µM (active).

As to `O=C(Cc1cc(=O)[nH][nH]1)N/N=C/c1ccccc1[N+](=O)[O-]`, the EC50 is 10.3 µM (active).

In the case of `Oc1ccc(N=Cc2sc3ccccc3c2Cl)cc1`, the EC50 was > 38 µM.

For `COc1ccc(-c2csc(Nc3ccc(O)cc3)n2)cc1`, the EC50 is > 38 µM.

Turning to `COc1ccccc1-n1nnnc1S(=O)(=O)Cc1ccc(Cl)cc1`, the EC50 was 27.2 µM (active).

On to `COc1ccc(-c2nnc(SC(=O)N3c4ccccc4Sc4ccccc43)o2)cc1`, for which the EC50 is 0.551 µM (active).

For `CCOC(=O)c1c(C)[nH]c2c1-c1ccccc1C(=O)C2=O`, the half-maximal effective concentration (EC50) is 2.58 µM (active).

On to `O=c1[nH]c2ccccc2n2c(-c3ccccc3)nnc12`, for which the EC50 is 26.2 µM (active).

In the case of `CCCCCCCCCCOC(=O)Cn1c(COc2ccc(C)cc2)[n+](C)c2ccccc21`, the concentration giving a half-maximal response (EC50) was 16.1 µM (active).

On to `COc1ccc(C2C(C#N)=C(N)Oc3n[nH]c(C)c32)cc1CN1CCN(c2ccc(F)cc2)CC1` (configuration not stated), for which the EC50 was 23 µM (active).

With `CCCCCCCCc1c(O)nc(-n2[nH]c(C)c(CCO)c2=O)[nH]c1=O`, the EC50 is > 38 µM.

For the compound `COc1ccc(S(=O)(=O)/N=C2\C=C(NS(=O)(=O)c3ccccc3)C(=O)c3ccccc32)cc1`, the concentration giving a half-maximal response (EC50) is 3.05 µM (active).

As for `CN(c1ccccc1)c1ccc([N+](=O)[O-])c2nonc12`, the EC50 is 20.3 µM (active).

For the compound `Cc1ccc(NC(=O)c2cnc(SCC(=O)NCC3CCCO3)n(C)c2=O)cc1` (configuration not stated), the EC50 was > 38 µM.

With `Cc1cc(C(=O)CCl)c(C)n1CC1COc2ccccc2O1` (configuration not stated), the concentration for a half-maximal effect (EC50) is 37.5 µM (active).

On to `O=C(O)CSc1c2c(nc3cc(C(=O)Nc4cccc(C(F)(F)F)c4)ccc13)CCCC2`, for which the concentration giving a half-maximal response (EC50) is 15.6 µM (active).

`O=S(=O)(O)Oc1c[nH]c2ccccc12`: the EC50 was 0.78 µM (active).

With `CCCc1[nH]nc2c1C(c1ccc(OC(=O)c3ccco3)cc1)C(C#N)=C(N)O2` (configuration not stated), the EC50 was 25.1 µM (active).

As to `C=CS(=O)c1sc(Cl)c(N2CCOCC2)c1[N+](=O)[O-]` (configuration not stated), the EC50 was 24.9 µM (active).

With `Cc1ccc(N(Cc2cc(=O)[nH]c3ccccc23)C(=O)CCl)cc1`, the EC50 is 0.148 µM (active).

For the compound `COc1ccc(/C=C2/C(=O)N(c3ccccc3)N=C2C)c(OC)c1`, the half-maximal effective concentration (EC50) is 21.7 µM (active).

As for `O=C(CCCN1C(=O)/C(=C/c2ccccc2)SC1=S)Nc1ccc(O)cc1`, the EC50 was > 38 µM.

Take `COc1ccc(-c2[nH]nc3c2C(c2ccncc2)C(C#N)=C(N)O3)cc1` (configuration not stated): the concentration giving a half-maximal response (EC50) is 21.3 µM (active).

Regarding `Cc1ccc(Nc2cc(C)nc3c(C)ccc([N+](=O)[O-])c23)cc1`, the EC50 was 12 µM (active).

For the compound `CCOCC(=O)NCc1ccc2c(c1)cc(C)n2C`, the EC50 is > 12 µM.

With `Cc1nn(Cc2ccccc2)c2c1C(c1ccccc1)C(C#N)=C(N)O2` (configuration not stated), the EC50 was 15.2 µM (active).

Turning to `Cc1[nH][nH]c(=O)c1C(c1ccc2c(c1)OCO2)c1c(C)[nH][nH]c1=O`, the half-maximal effective concentration (EC50) is 0.426 µM (active).

On to `Cc1cccc(CS(=O)(=O)c2ncc(Cl)c(C(=O)Nc3ccc(F)cc3)n2)c1`, for which the concentration for a half-maximal effect (EC50) is 2.65 µM (active).

On to `CC(CCn1cccn1)NC(=O)CCc1nnc(CCc2ccccc2)o1` (configuration not stated), for which the EC50 is > 38 µM.

Regarding `COc1ccc(C2NC(=S)NC3=C2CCc2ccccc23)cc1OC` (configuration not stated), the EC50 is 22.7 µM (active).

In the case of `COc1ccc(C(CCN(Cc2ccc(OC)c(OC)c2)C(=O)CCl)c2ccccc2)cc1` (configuration not stated), the 50% effective concentration (EC50) is 0.326 µM (active).

For the compound `CC1=NNC(=O)C1Cc1c(Cl)cccc1Cl` (configuration not stated), the EC50 was 3.71 µM (active).

Take `O=C1/C(=C/c2ccc3c(c2)OCO3)CCC/C1=C\c1ccc2c(c1)OCO2`: the EC50 was > 38 µM.

For the compound `Cc1oc2c(c1C(=O)N1CCOCC1)C(=O)c1ccccc1C2=O`, the EC50 was 3.63 µM (active).

As to `Oc1c(Cl)cc(Cl)c(Cl)c1Cc1c(O)c(Cl)cc(Cl)c1Cl`, the concentration giving a half-maximal response (EC50) is 7.06 µM (active).

`COC(=O)c1sc(-c2ccc(C(C)(C)C)cc2)cc1NC(=O)/C=C/C(=O)O`: the concentration for a half-maximal effect (EC50) is 4.26 µM (active).

For the compound `N#Cc1c(N)n(CCOC(=O)c2ccc(Cl)cc2)c2nc3ccccc3nc12`, the EC50 was 2.69 µM (active).

Turning to `CC(C)OC(=O)CN1C(=O)C(=O)c2ccccc21`, the half-maximal effective concentration (EC50) is 22.5 µM (active).

With `Cc1nc2ccccc2nc1N/N=C/c1ccc(O)cc1O`, the EC50 was > 38 µM.

`CCOc1ccc(C(c2c(C)[nH][nH]c2=O)c2c(C)[nH][nH]c2=O)cc1OCC`: the EC50 was 0.386 µM (active).

On to `O=C1CC(c2ccccc2)=NN1c1ccc([N+](=O)[O-])cc1`, for which the concentration giving a half-maximal response (EC50) is 15.8 µM (active).

Turning to `O=C(Nc1ccccc1Cl)/C(Cl)=C(\Cl)S(=O)c1ccccc1` (configuration not stated), the concentration for a half-maximal effect (EC50) is 1.31 µM (active).

Regarding `CC1(N2CCOCC2)CC2(O)C(=[N+]1[O-])CCc1nonc12` (configuration not stated), the EC50 is 24.9 µM (active).

On to `CCN(CC)c1ccc2oc(=O)c(C)nc2c1`, for which the EC50 was 13.6 µM (active).

In the case of `NC1=NN(c2cccc(C(=O)O)c2)C(=O)C1`, the 50% effective concentration (EC50) was 31.6 µM (active).

On to `O=C(Nc1ccccc1)c1nnsc1S(=O)(=O)c1ccc(Cl)cc1`, for which the concentration giving a half-maximal response (EC50) is 11.7 µM (active).

Turning to `Cc1ccc(CNC(=O)CCN2C(=O)[C@@H]3Cc4ccccc4CN3C2=O)cc1`, the EC50 is > 38 µM.

As for `COc1cccc(/C=N/Nc2cc(C)nc(-c3ccccc3O)n2)c1O`, the EC50 was > 38 µM.

Turning to `O=C(CCl)N(Cc1cccc([N+](=O)[O-])c1)c1cccc(Cl)c1`, the EC50 is 3.06 µM (active).

Consider `Cc1cc2[nH]ncc2cc1NC(=S)NC(=O)c1ccccc1`, for which the EC50 is > 38 µM.

`CCOC(=O)N1CCC(c2cc(=O)n(-c3ccccc3)[nH]2)CC1`: the 50% effective concentration (EC50) is 7.17 µM (active).

On to `O=[N+]([O-])c1c(NCCO)cc(Sc2nc3ccccc3s2)c2nonc12`, for which the EC50 was 0.766 µM (active).

On to `CCOC(=O)C(CC)Sc1ncnc2c1nnn2-c1ccc(F)cc1` (configuration not stated), for which the EC50 is > 38 µM.

Regarding `CSc1nnc(NC(=O)c2nc(S(=O)(=O)Cc3ccc(C)cc3)ncc2Cl)s1`, the EC50 is 17 µM (active).

Take `O=C1NC(c2ccc(-c3ccccc3[N+](=O)[O-])o2)C(C(=O)c2ccc(Cl)cc2)C(O)(C(F)(F)F)N1` (configuration not stated): the EC50 is 25.2 µM (active).

For the compound `CCCc1[nH]nc2c1C(c1ccc(Br)s1)C(C#N)=C(N)O2` (configuration not stated), the half-maximal effective concentration (EC50) is 17.8 µM (active).

As for `CC1=NN(Cc2ccccc2)C(=O)/C1=C/c1ccc(N(C)C)cc1`, the concentration for a half-maximal effect (EC50) was 3.59 µM (active).

With `COC(=O)CC1=NN(c2nc(C)cc(C)n2)C(=O)C1`, the EC50 was > 38 µM.

For `Cc1oc2cc([N+](=O)[O-])c(O)c([N+](=O)[O-])c2c1C(=O)c1ccc(Br)cc1`, the EC50 is 19.5 µM (active).
